Results as given in PubChem BioAssay (Tox21).
Several values for one entry are separate records, joined by “and”; a condition that tells them apart may be missing. Identical values can stand only once. Records with an inconclusive call do not appear. Where a call stands in place of a potency, no number is given. Where a structure was tested more than once in an assay, its records may differ in their call. Activity calls are given as the source filed them. The call rests on the fitted dose curve; in most records, active means well fitted cell-killing curve with a large enough effect in the repeat runs; inconclusive means weak or mixed curves, or effect the other way; inactive means no such curve, though single readings can be large or run the other way.

Experiment: qHTS assay to identify small molecule antagonists of the vitamin D receptor (VDR) signaling pathway - cell viability counter screen (AID 743225); further: nearly all actives have a fitted effect of over 50% in size
Conditions: VDR-bla HEK293T viability, CellTiter-Glo luminescence, 16 h; series mostly up to 61 µM
Excerpt: U.S. Tox21 Program National Center for Advancing Translational Sciences [NCATS] NIH Chemical Genomics Center [NCGC] U.S. Environmental Protection Agency [EPA] National Institutes of Environmental Health Sciences [NIEHS] National Toxicology Program [NTP] U.S. Food and Drug Administration [FDA] Tox21 Assay Overview: The vitamin D receptor (VDR), a member of nuclear hormone receptor superfamily, plays a critical role in calcium homeostasis and bone metabolism. It is also involved in cell differentiation and growth, and thrombogenicity. To identify the compounds that inhibit VDR signaling, the VDR-UAS-bla HEK 293T cell line (Invitrogen, Carlsbad, CA, USA) containing a beta-lactamase reporter gene under the control of an upstream activator sequence (UAS) was used to screen the Tox21 10K compound library. The cytotoxicity of the Tox21 compound library against the VDR-bla cell line was tested in parallel by measuring the cell viability using CellTiter-Glo assay (Promega, Madison, WI) in the same wells.
Tox21 Assay Protocol Summary: VDR-bla cells were dispensed at 2,000 cells/5 uL of assay medium per well into black wall/clear-bottom 1536-well plates using a Multidrop Combi (Thermo Fisher Scientific, Waltham, MA) dispenser. After the assay plates were incubated at a 37C and 5% CO2 for 4 h, 23 nL of compounds dissolved in DMSO, positive controls or DMSO only was transferred to the assay plate by a Pintool station (Kalypsys, San Diego, CA), followed by addition of 1 uL of 1-alpha, 25-Dihydroxy Vitamin D3 (3 nM, final concentration in the wells) using a Bioraptr Flying Reagent Dispenser (FRD) workstation (Beckman Coulter, Indianapolis, IN). The plates were incubated at 37C and 5% CO2 for 16 h, and then 1 uL of LiveBLAzerTM B/G FRET substrate was added using a Bioraptr FRD. The plates were incubated at room temperature for 2 h and fluorescence intensity was measured by an Envision plate reader (PerkinElmer, Shelton, CT). For cell viability readout that measures cytotoxicity, 3 ul/well of CellTiter-Glo reagent was added into the assay plates using a Bioraptr FRD. After 30 min incubation at room temperature, the luminescence intensity in the plates was measured using a ViewLux plate reader (PerkinElmer).
Potency means the concentration at half of the fitted maximal effect.

| Structure (SMILES) | Potency |
| --- | --- |
| COC(=O)/C=C(\C)OP(=O)(OC)OC | inactive |
| C[C@]12C/C(=C/O)C(=O)C[C@@H]1CC[C@@H]1[C@@H]2CC[C@@]2(C)[C@H]1CC[C@]2(C)O | inactive |
| CC[C@]1(O)CC[C@H]2[C@@H]3CCC4=CCCC[C@@H]4[C@H]3CC[C@@]21C | inactive |
| c1ccc(Nc2ccc(Nc3ccccc3)cc2)cc1 | inactive |
| CCCCCCCc1ccc(O)cc1 | inactive |
| COc1ccc2c(c1OC)C(=O)O[C@@H]2[C@H]1c2cc3c(cc2CCN1C)OCO3 | inactive |
| Nc1nc(N)nc(Cl)n1 | inactive |
| Cc1cc(C2CC2)nc(Nc2ccccc2)n1 | inactive |
| C=CC(=O)[O][Sn]([CH2]CCC)([CH2]CCC)[CH2]CCC | 3.09 µM (active) |
| O=C(O)[C@H](O)[C@@H](O)C(=O)O | inactive |
| CC(C)C(Nc1ccc(C(F)(F)F)cc1Cl)C(=O)OC(C#N)c1cccc(Oc2ccccc2)c1 (stereo not given) | inactive |
| CCOC(=O)CCN(SN(C)C(=O)Oc1cccc2c1OC(C)(C)C2)C(C)C | inactive |
| O.O.O.O.O.O.O=S(=O)([O-])[O-].[Ni+2] | inactive |
| O=P(Cl)(Cl)Cl | inactive |
| CC(=O)C(Cl)C(=O)N(C)C (stereo not given) | inactive |
| CCOP(=O)(Sc1ccccc1)Sc1ccccc1 | inactive |
| CC(=O)O.CC(=O)O.CC(=O)O.CC(=O)O.CC(=O)O.CC(=O)O.CC(=O)O.O.O.[Cr].[Cr].[Cr] | inactive |
| CCCCn1cc[n+](C)c1.[Cl][Fe-]([Cl])([Cl])[Cl] | inactive |
| CC(Cc1ccc2c(c1)OCO2)NO (stereo not given) | inactive |
| CC(Cc1ccc(OCC(=O)O)cc1)NCC(O)c1csc(C(F)(F)F)n1 (stereo not given) | inactive |

| Structure (SMILES) | Potency |
| --- | --- |
| O=S1OCC2C(CO1)C1(Cl)C(Cl)=C(Cl)C2(Cl)C1(Cl)Cl (stereo not given) | inactive |
| COC(=O)c1cc(Oc2ccc(Cl)cc2Cl)ccc1[N+](=O)[O-] | inactive |
| CCCCN(CCCC)C(=S)[S-].CCCCN(CCCC)C(=S)[S-].[Ni+2] | inactive |
| OCC(Br)CBr (stereo not given) | inactive |
| COCCC#N | inactive |
| ClC1(Cl)C2(Cl)C3(Cl)C4(Cl)C(Cl)(Cl)C5(Cl)C3(Cl)C1(Cl)C5(Cl)C24Cl (stereo not given) | inactive |
| CCCCCCCCCCCCCCn1cc[n+](C)c1 | 27.6 µM (active) and 43.2 µM (active) and inactive |
| CCN1CCC2(CC1)COc1cc3c(cc12)N(C(=O)c1ccc(-c2ccc(-c4nnc(C)o4)cc2C)cc1)CC3 | 20.2 µM (active) |
| COC(=O)c1ccccc1S(=O)(=O)NC(=O)Nc1nc(C)nc(OC)n1 | inactive |
| COP(=O)(OC)Oc1ccc([N+](=O)[O-])cc1 | inactive |
| CCN(CC)Cc1nccn1-c1ccc([N+](=O)[O-])cc1C(=O)c1ccccc1Cl | inactive |
| CCNc1nc(NC(C)C(C)C)nc(SC)n1 (stereo not given) | inactive |
| C#CCO | inactive |
| Fc1ccc(C(OCCN2CCN(CCCc3ccccc3)CC2)c2ccc(F)cc2)cc1 | 21.3 µM (active) |
| CCCCc1ccccc1 | inactive |
| CC(Cl)CCl (stereo not given) | inactive |
| CN1CCc2cc(Cl)c(O)cc2[C@H]2c3ccccc3CC[C@@H]21 | inactive |
| CNC(=O)O/N=C(\C)C(C)S(C)(=O)=O (stereo not given) | inactive |
| COP(=S)(OC)Oc1ccc([N+](=O)[O-])c(C)c1 | inactive |
| CC(=O)[O-].CC(=O)[O-].O.O.O.[Pb+2] | inactive |
